SW480 rerep: DNA re-replication induction in SW480 cells; SW480 DNA re-replication, Hoechst DNA content imaging, 48 h; Potency, µM (series often up to 46.1 µM), most hits filed as activators; actives 1.8% (n = 340,000); also: nearly all actives have a fitted effect of over 55% in size
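DNA re-replication was detected as more nuclei of elevated Hoechst intensity after 48 hr exposure to compound (23 nL pinned per well of 250 cells).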
KB-3-1 cytotox: KB-3-1 parental cell cytotoxicity. KB-3-1 viability, CellTiter-Glo ATP luminescence, 72 h. Potency, µM (titrated, usually from 46.1 µM), hits mostly cytotoxic. actives 1.4% (n = 400,000). AID 1347075; also: nearly all actives have a fitted effect of over 60% in size
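Using CellTiter-Glo luminescence, growth of non-resistant KB-3-1 adenocarcinoma cells is assessed 72 h after pin-tool compound addition at 37 °C. Normalized responses across the concentration series yield fitted curves.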
KB-V1 cytotox: KB-V1 MDR subline cytotoxicity | KB-V1 MDR cells viability, CellTiter-Glo, 72 h | Potency, µM (doses to about 46.1 µM), hits mostly cytotoxic | actives 3.4% (n = 400,000) | AID 1347076; also: nearly all actives have a fitted effect of over 60% in size
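Drug-selected KB-V1 cells, grown in DMEM lacking phenol red with 10% FBS, receive compound titrations; after three days at 37 degrees C, surviving cell ATP is quantified by CellTiter-Glo luminescence and responses normalized and curve-fitted.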
MCF10A rereplic: inducers of DNA re-replication in MCF 10A breast cells. MCF 10A DNA re-replication, Hoechst nuclear intensity, 48 h. Potency, µM (titrated, usually from 46.1 µM), most hits filed as activators. actives 2.9% (n = 350,000); also: nearly all actives have a fitted effect of over 50% in size
KCNH2 3.1 inh: KCNH2 3.1 (human) potassium channel inhibition. U2OS KCNH2 3.1, thallium flux FluxOr; hits give low values. activity change, % (tested at about 1.8 µM). actives 0.95% (n = 340,000);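 active = maximum activity change below -70%; inconclusive = maximum activity change from -70% to -50%; inactive = maximum activity change above -50%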;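 also: thallium influx rate constant from kinetic fluorescence after stimulation buffer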
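Steps: virus added to U2OS suspension (4 h, RT, dark); medium with 10% FBS added, cells plated, 37 C overnight; FluxOr/Red40 loading buffer 45 min RT; stimulation buffer, 2 min kinetic read; rate constant normalized.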
KCNH2 WT inh: blocks the wildtype human KCNH2 potassium channel; U2OS, BacMam KCNH2, thallium flux FluxOr; hits give low values; actives 0.37% (n = 340,000); AID 720551; activity change, % at 1.84 µM; Q12809;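 active = maximum activity change below -70%; inconclusive = maximum activity change between -70% and -50%; inactive = maximum activity change above -50%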
Target sequence (Q12809 whole entry, looked up): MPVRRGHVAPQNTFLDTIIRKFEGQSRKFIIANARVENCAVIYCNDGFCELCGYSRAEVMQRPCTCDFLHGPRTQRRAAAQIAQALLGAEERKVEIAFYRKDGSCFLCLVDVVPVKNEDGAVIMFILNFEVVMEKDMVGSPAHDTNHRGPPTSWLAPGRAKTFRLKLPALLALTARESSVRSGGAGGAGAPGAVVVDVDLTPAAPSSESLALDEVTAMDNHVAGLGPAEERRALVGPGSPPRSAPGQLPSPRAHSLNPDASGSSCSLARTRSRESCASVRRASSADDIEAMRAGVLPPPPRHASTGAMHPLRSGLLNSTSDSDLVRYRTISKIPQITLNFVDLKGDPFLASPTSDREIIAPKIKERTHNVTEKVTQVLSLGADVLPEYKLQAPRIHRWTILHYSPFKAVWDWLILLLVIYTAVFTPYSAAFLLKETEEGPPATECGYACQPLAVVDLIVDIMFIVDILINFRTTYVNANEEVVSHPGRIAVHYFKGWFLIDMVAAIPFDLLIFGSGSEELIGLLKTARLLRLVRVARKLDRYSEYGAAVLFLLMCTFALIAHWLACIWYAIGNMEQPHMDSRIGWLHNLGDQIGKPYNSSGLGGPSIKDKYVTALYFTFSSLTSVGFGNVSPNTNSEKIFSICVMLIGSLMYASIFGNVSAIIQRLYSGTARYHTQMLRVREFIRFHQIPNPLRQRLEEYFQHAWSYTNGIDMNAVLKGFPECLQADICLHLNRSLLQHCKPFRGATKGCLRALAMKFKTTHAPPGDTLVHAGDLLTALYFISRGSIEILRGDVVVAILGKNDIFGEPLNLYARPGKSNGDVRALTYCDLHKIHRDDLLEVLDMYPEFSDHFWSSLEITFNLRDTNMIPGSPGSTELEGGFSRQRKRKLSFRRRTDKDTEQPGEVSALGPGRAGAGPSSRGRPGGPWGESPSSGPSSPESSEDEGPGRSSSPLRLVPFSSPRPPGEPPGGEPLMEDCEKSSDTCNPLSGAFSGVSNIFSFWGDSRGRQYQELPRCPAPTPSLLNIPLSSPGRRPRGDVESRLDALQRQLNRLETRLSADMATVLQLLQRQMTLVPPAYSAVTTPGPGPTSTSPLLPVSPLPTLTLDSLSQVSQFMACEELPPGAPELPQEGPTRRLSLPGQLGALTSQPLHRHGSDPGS
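U2OS cells transduced with wild-type KCNH2 virus are loaded with FluxOr dye for 45 min, and thallium flux is measured in kinetic reads before and after stimulation buffer. Rate constants are normalized to DMSO controls.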
Numbers stand for hits; - = inactive; ? = inconclusive; . = not tested or not shown; ! = a repeat was not active; [ ] = another dose, or the depositor's remark. This is a sample that favours compounds with a hit; in the whole collection about 7.6% have one here. Unless noted, calls follow the shape of the dose curve; as a rule, active = well fitted curve in the direction sought with a large enough effect; inconclusive = small, poorly fitted or top-dose-only effect, or another doubt; inactive = no such curve, though single readings can be large; an effect the other way counts as inactive or inconclusive.

SMILES | SW480 rerep | KB-3-1 cytotox | KB-V1 cytotox | MCF10A rereplic | KCNH2 3.1 inh | KCNH2 WT inh
COc1cc(C(=O)NCC(=O)N/N=C(\C)Cc2ccccc2)cc(OC)c1OC | - | - | - | - | - | -
N/C(CSc1ncccc1C(F)(F)F)=N\O | ? | - | - | - | - | -
COc1ccc(-c2coc3c(C(=O)NCC(C)C)cccc23)c(C)c1 | . | ? | 14.6µM | . | . | .
COc1ccc(OC)c(Nc2nc(N)nc(CCl)n2)c1 | 2.6µM | - | ? | 29µM | - | -
C=CCNC(=S)N/N=C/c1ccc(C)cc1C | - | ? | ? | ? | - | -
COc1ccccc1C(CNc1ccc(S(=O)(=O)N2CCCC2)cc1[N+](=O)[O-])N(C)C (stereo unspecified) | - | - | 11.6µM | ? | - | -
Cc1ccccc1OCCC(=O)N1CCN(S(=O)(=O)c2ccc(F)cc2)CC1 | - | . | . | - | - | -
CCOc1cc2ccccc2cc1C(=O)OCC(=O)Nc1ccc(Br)cc1 | . | - | - | . | . | .
Cc1cccc(/C=C/c2onc(C)c2S(=O)(=O)N2CCC(C(=O)N3CCC(C)CC3)CC2)c1 | - | 16µM! | ? | ? | - | -
COc1ccc(NC(=O)CCNS(=O)(=O)c2ccc3[nH]c(=O)oc3c2)cc1Cl | - | - | - | - | - | -
CCOC(=O)c1cnc2c(-c3ccccc3)cnn2c1C | - | - | - | - | - | -
COc1ccc(C(=O)NC(=S)N(Cc2ccccc2)Cc2ccccc2)cc1 | ? | ? | ? | -[0.0737 µM] | - | -102
CCCNS(=O)(=O)c1ccc(CCC(=O)NCc2ccco2)cc1 | - | - | - | - | - | -
COc1ccc(NC(=O)c2ccc(NCCCN3CCOCC3)c([N+](=O)[O-])c2)cc1 | - | ? | 9.2µM | - | - | -
CN(C)S(=O)(=O)N(CC(=O)Nc1ccc(C(F)(F)F)cc1)c1ccccc1 | . | - | - | . | . | .
COc1ccc(-c2nc3cccc(C)n3c2NCC2CCCO2)cc1O (stereo unspecified) | - | - | 12µM | - | - | -
CCC(=O)Oc1ccc(C2NC(=O)c3ccccc3O2)cc1OC (stereo unspecified) | - | - | ? | ? | - | -
NC(=O)Nc1ccc(C(=O)OCC(=O)N2CCCC2=O)cc1 | - | - | - | - | - | -
COc1ccc(-c2ccc3c(c2)C2CC3CCN2C(=O)C2CCCCC2)cc1 (stereo unspecified) | ? | - | - | ? | - | -
N/C(=N\S(=O)(=O)c1cc(C(F)(F)F)cc(C(F)(F)F)c1)c1ccc(Cl)cc1 | 10µM | - | ? | 13µM | - | -
CC1=CC(=C(C#N)c2nc3ccccc3s2)C=C(C)N1CC1CCCO1 (stereo unspecified) | 23µM | - | - | 13µM | - | -
CC(=O)c1cccc(NC(=O)C(C)OC(=O)c2ccc(Br)o2)c1 (stereo unspecified) | - | - | ? | - | - | -
Cc1ccc(N(CC(O)Cn2c3ccccc3c3ccccc32)S(C)(=O)=O)cc1 (stereo unspecified) | - | ? | - | - | - | -
COC(=O)c1cc(=O)n(Cc2ccco2)c(=Nc2ccc(F)cc2)s1 | - | ? | 23µM | ? | - | -
CN=C1NC(C)(C)C2CCC(C)(CC2)S1 | - | - | - | 12µM | - | -
SMILES | SW480 rerep | KB-3-1 cytotox | KB-V1 cytotox | MCF10A rereplic | KCNH2 3.1 inh | KCNH2 WT inh
Cn1c(=O)c2c(-c3ccccc3)n(-c3ccccc3O)cc2n(C)c1=O | - | - | - | - | - | -
C=CCc1ccc(OCCOCCN(C)C)c(OC)c1 | - | - | - | - | - | -
Cc1ccc(NC(=O)c2ncn(CCCNCCCN(C)C)n2)cc1C | ? | - | - | ? | - | -
Cc1cccc2c1Sc1ccc(Cl)cc1CC2N1CCNCC1 (stereo unspecified) | - | ? | ? | 12µM | - | -
CCOc1ccc(Cl)cc1-c1cc(C(=O)Nc2ccc(C(C)C)cc2)[nH]n1 | . | - | - | . | . | .
CCOc1ccc(CN(C(=O)c2oc3cc(C)ccc3c2C)C2CCS(=O)(=O)C2)cc1 (stereo unspecified) | 21µM | ? | ? | 15µM | - | -
Cn1c(C=O)c(C#Cc2ccccc2)c2ccccc21 | ? | ? | - | 8.2µM | - | -
CCC(C)Sc1ccc([C@@H]2[C@H]3C(=O)N(CC)C(=O)[C@H]3[C@]3(C(=O)OC)CCCCN23)cc1 (stereo partly specified) | ? | ? | 10.3µM | - | - | -
CCOC(=O)[C@]12CCCC=C1N(Cc1ccccc1)C(=O)[C@H](CC(=O)NCC13CC4CC(CC(C4)C1)C3)C2 | . | 18µM | 21µM | . | . | .
CCc1ccc2oc(C(=O)Nc3cccnc3)c(C)c2c1 | ? | ? | ? | - | - | -
O=C(Nc1ccc(Br)cn1)c1ccc2nccnc2c1 | ? | ? | 16.4µM | ? | - | -
CC(C)(C)c1nc(-c2ccccc2)nc2c1OCCC2 | - | - | ? | 26µM | - | -
CC(=O)/C(=N/Nc1ccccc1Cl)Sc1nnc(C(O)c2ccccc2)n1-c1ccccc1 (stereo unspecified) | - | - | 16µM | - | - | -
Nc1ccc2nc(CCCCCCCCc3nc4ccc(N)cc4[nH]3)[nH]c2c1 | - | - | - | 2.31µM | - | -
O=C(Nc1cccc(Cl)c1)C1C2CCC3C(CCC21)C3(Cl)Cl (stereo unspecified) | - | ? | 20.6µM | - | - | -
Cc1ccc(N(CC(=O)NCC2CCCO2)C(=O)CCC(=O)Nc2cc(C)on2)cc1 (stereo unspecified) | - | - | - | - | - | -
O=C(NCc1ccccc1)c1nccnc1CO | - | - | - | - | - | -
O=C(COC(=O)c1cc2ccccc2oc1=O)Nc1ccc(F)cc1F | - | - | - | - | - | -
COC(=O)c1ccc(NS(=O)(=O)c2ccc3[nH]c4c(c3c2)CCCCC4)cc1 | . | ? | 23.1µM | . | . | .
COc1ccc2cc(C#N)c(SCC(=O)N3CC(=O)Nc4ccccc43)nc2c1 | ? | 7.3µM | - | 21µM | - | -
O=C1N(c2ccccc2C(F)(F)F)O[C@]1(c1ccccc1)C1CCCCC1 | 13µM | - | - | 18µM | - | -
O=C(COC(=O)c1ccc2[nH]c3c(c2c1)CCCC3)Nc1ccccc1 | ? | - | ? | 23.1µM | - | -
CSc1ncc2c(=O)[nH]c(-c3ccccc3)nc2n1 | - | - | - | - | - | -
O=C(Oc1cccc2cccnc12)c1ccco1 | ? | ? | ? | ? | - | -
CCn1cc(C(=O)OCC(=O)Nc2cccc(C(C)=O)c2)c(=O)c2ccc(C)nc21 | . | - | ? | . | . | .
